Measured potencies and affinities stand elsewhere.
assay: inducers of E-selectin gene expression, confirmation, orthogonal assay for E-selectin inducer project, cell-based, HUVEC, RT-qPCR, dry powder (AID 1117270); conditions: HUVEC SELE mRNA, 7 h; at 38 µM unless noted;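 active means compounds with a valid dose curve toward the stimulated control whose half-maximal dose is at most twice the top dose; inconclusive means curve fit judged invalid or of poor quality; inactive means the rest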

Max activity, inactive:
O=C(c1c(F)cccc1F)N(Cc1ccccc1)Cc1ccccc1 -17.4% [at 0.16 µM]
Cc1cc2cc(CNC(=O)Nc3ccc(Cl)c(Cl)c3)ccc2n1C -8.31%
O=C(O)C1CCN(c2nc(-c3ccccc3)c3cc(Br)ccc3n2)CC1 -4.71% [at 0.038 µM]
CNc1ccccc1C(C)(C)c1cc(-c2cccc(OC)c2)no1 -5.8% [at 0.0001 µM]
Cc1ccc(S(=O)(=O)NCc2ccc3c(c2)cc(C)n3C)cc1 4.64%
Cc1ccc(CSc2nc3[nH]ncc3c(=O)[nH]2)cc1 8.8% [at 0.0001 µM]
COc1cc(CC2C(=O)Nc3ccccc32)cc(C)c1O (centres undefined) 8.57% [at 0.038 µM]
COc1ccc(Nc2ccccc2N)cc1 12.2%
Cc1cc2ccccc2n1CCNC(=O)COc1ccc2ccccc2c1 9.31% [at 10 µM]
Cc1cc(C)c(S(=O)(=O)NCCn2c(C)cc3ccccc32)c(C)c1 -91.1%
OCc1ccc(-c2nn(Cc3ccccc3)c3ccccc23)o1 6.5% [at 2.6 µM]
Cc1cc2cc(CNC(=O)Nc3cccc(Cl)c3)ccc2n1C 7.76% [at 1.2 µM]
CCc1cccc2c1NC1(CCCC1)CC2C (centres undefined) 7.51% [at 5 µM]
CCc1ccc(-n2c(=S)sc3c(=O)n(-c4ccccc4C)c(SCC(=O)O)nc32)cc1 9.28% [at 10 µM]
